Test results as given in PubChem BioAssay (NCI).
Compounds without any hit were thinned out: in the full panel of roughly 79,000, 15% have a hit. Unmarked numbers belong to inactive results. Activity calls are given as the source filed them. No stated cut-off is given here; in the data, active means growth inhibition above about 70%; inactive means the rest.

What was measured:
[1] = NCI Yeast Anticancer Drug Screen. Data for the rad50 strain (AID 155);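 further: 0% = growth of vehicle-only cultures of the same strain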; conditions: S. cerevisiae rad50 strain growth inhibition; at 50.0 µM; stronger effect = higher value
Outline: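 Genetically altered yeast (DNA repair pathway); compound treatment; growth inhibition vs vehicle ctrl.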

[2] = NCI Yeast Anticancer Drug Screen. Data for the mec2-1 strain (AID 157); conditions: S. cerevisiae mec2-1 strain, at 50.0 µM, stronger effect = higher value
Outline: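 Mutant yeast (mec2-1) grown with compound; growth inhibition relative to vehicle control reported.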

[3] = NCI Yeast Anticancer Drug Screen. Data for the sgs1 mgt1 strain (AID 161);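 further: 0% = growth of cultures given vehicle only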; conditions: S. cerevisiae sgs1 mgt1 strain, at 50.0 µM, stronger effect = higher value
Outline: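 Percent growth inhibition was derived by comparing compound-exposed mutant yeast with vehicle-exposed cultures. The strain carries alterations in DNA damage repair.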

[4] = NCI Yeast Anticancer Drug Screen. Data for the cln2 rad14 strain (AID 165);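 further: 0% = growth equal to vehicle treated cultures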; conditions: S. cerevisiae cln2 rad14 strain, at 50.0 µM, stronger effect = higher value
Outline: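 Readout is yeast growth inhibition versus vehicle-treated controls, using a strain with cln2 and rad14 alterations exposed to compound.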

[5] = NCI Yeast Anticancer Drug Screen. Data for the bub3 strain (AID 167); conditions: S. cerevisiae bub3 mutant strain, at 50.0 µM, stronger effect = higher value
Outline: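 Yeast carrying a defined mutation is treated with each compound, and growth is compared with that of vehicle-exposed cells to give inhibition.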

[6] = NCI Yeast Anticancer Drug Screen. Data for the mlh1 rad18 strain (AID 175); conditions: S. cerevisiae mlh1 rad18 strain growth inhibition; at 50.0 µM; stronger effect = higher value
Outline: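 Genetically defined yeast (DNA repair-deficient) exposed to compounds; growth inhibition determined relative to vehicle.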

Row | SMILES | growth inhibition [1] | growth inhibition [2] | growth inhibition [3] | growth inhibition [4] | growth inhibition [5] | growth inhibition [6]
1 | c1ccc(N2CCSCC2)cc1 | 2.95% | -5.45% | -21.9% | -6.25% | 0.3% | -7.15%
2 | C=Cc1c2[n-]c(c1C)/C=c1\[n-]/c(c(C)c1C=C)=C\c1[n-]c(c(CCC(=O)O)c1C)/C=c1\[n-]/c(c(C)c1CCC(=O)O)=C\2.[Co] | 14.8% | 54.9% | 53.6% | -2.05% | 19.2% | 59.9%
3 | CC(=O)O[C@H]1CC[C@@]2(C)[C@@H](CC[C@@H]3[C@@H]2CC(=O)[C@]2(C)[C@@H]4[C@H](C[C@@H]32)O[C@]2(CC[C@@H](C)CO2)[C@H]4C)C1 | -11.7% | -12.2% | -11.8% | -13.2% | -34.6% | 2.3%
4 | CCOc1ccccc1/C=C/C(=O)O | 4.6% | -9.7% | -11.8% | -19% | -22.1% | -21.4%
5 | CCn1c2ccccc2c2cc(N=Nc3cc(N)ccc3N(C)C)ccc21 | -3.35% | -7.85% | -9.1% | -22.3% | -5.05% | -4.6%
6 | [Cl][Cu][Cl].c1ccc2c(c1)Sc1ccccc1[N+]2=c1ccc2nc3ccccc3sc-2c1 | 26.1% | 45.8% | 29.8% | 2.7% | 29.9% | 35%
7 | O=[N+]([O-])c1ccc(Oc2ccc(Cl)cc2)cc1 | 16.9% | -11.8% | 14.6% | 2.1% | -18.9% | 21.8%
8 | CCCCn1c(-c2ccccc2)cs/c1=N\N=C1C=C(C(C)(C)C)C(=O)C(C(C)(C)C)=C1 | 12.2% | -13.9% | 0.05% | -35.2% | -16.9% | 16.9%
9 | CCC1(C(=O)OC)CCc2c(OC)ccc(OC)c2C1=O (stereo not given) | -8.65% | -9.35% | 0.1% | 3.25% | -12.9% | -46.8%
10 | Cc1cc(C)c(NC(=O)C(C)(C)C)c(C)c1 | -7.15% | -12.9% | -17.7% | -48.9% | 10.2% | -2.2%
11 | CC(C)(C)CC(C)(O)C(=O)O (stereo not given) | 6.9% | -18.9% | -15.8% | -1.45% | -13.5% | -3.55%
12 | CC(=O)C(C(C)=O)C(C(C)=O)C(C)=O.[Cu] | -26.8% | -11.3% | -21.1% | -10.4% | -18.4% | -22.1%
13 | C/C(=C/c1ccccc1)OC(=O)c1ccccc1 | 25.7% | 4.55% | 10.8% | -1.85% | 26.4% | 36.2%
14 | COc1cccc2c1C(=O)C1(O)CCCCC21 (stereo not given) | -55.8% | -41.6% | -65.3% | -21.4% | -59.5% | -25.7%
15 | CCN(CC)CCNC(=O)Nc1ccc(OC)cc1 | 2.15% | 24% | 13.8% | -0.05% | 32.8% | 7.65%
16 | CN=C(c1ccccc1)N(O)c1ccccc1 | -16.1% | -1.15% | -8.15% | -10.1% | -1.65% | 6.2%
17 | NCCS/C=C\C(=O)OCc1ccc(Br)cc1 | 31.6% | 4.4% | 9.65% | 6.45% | 19.1% | 54.1%
18 | Cc1cc(N(CCC#N)CCC#N)ccc1/C=C(\NC(=O)/C=C/c1ccccc1)C(=O)Nc1ccccc1Cl | 32.3% | 13.8% | 42.1% | 9.7% | 1.2% | 14.9%
19 | C[Si](C)(C)C#C[I+]c1ccccc1 | -27.6% | -24.4% | 12.7% | 5.65% | 8.95% | -8.85%
20 | O=C1CC2CCC(C1)S2=O (stereo not given) | 19.6% | -10.5% | 17.5% | 23% | 12.8% | 18.5%

Row | SMILES | growth inhibition [1] | growth inhibition [2] | growth inhibition [3] | growth inhibition [4] | growth inhibition [5] | growth inhibition [6]
21 | O=C(c1ccccc1)c1ccccc1C(=O)c1ccccc1 | 77% (active) | 25.6% | 54% | -43% | 70.4% (active) | 52%
22 | CCOC(=O)NC1c2ccccc2Oc2ccccc21 | -4.5% | -5.4% | 4.95% | -16.3% | 11% | 2.3%
23 | COC(=O)C1C(C(=O)OC)C2(C)C(=O)C1(C)C(c1ccccc1)=C2c1ccccc1 (stereo not given) | -0.7% | 2.55% | -5.4% | -12.3% | 1.15% | 5.15%
24 | CCC(CC)C1OCC(O)CO1 (stereo not given) (tested in a mixture with another compound) | 20.4% | 2.7% | 10% | 6.85% | 22.1% | 17.4%
25 | N=C1N=Nc2nc(C(C(=O)c3cccc4ccccc34)c3nc4n(c3O)C(=N)N=N4)c(O)n21 (stereo not given) | 19.5% | 1.35% | 14.2% | 22.1% | 0.9% | 26.2%
26 | O=c1[nH]nc(S(=O)(=O)N2CCCC2)c(=O)[nH]1 | -10.9% | -9% | -10.7% | -2.85% | -4.15% | -13.2%
27 | O=S1(=O)C=CC(N/N=C\c2ccc3ccccc3n2)=C1 | 4.8% | -11.1% | -4.45% | -36.8% | 9.7% | -7.25%
28 | COc1ccc2c(c1)C1(C)CCCC(C)(C(N)=O)C1CC2 (stereo not given) | 0.1% | -15.8% | -8.05% | 8.95% | -12.2% | -24.7%
29 | COc1cc(C(C)Cl)ccc1OC(=O)c1ccccc1 (stereo not given) | 10.8% | -5% | 3.95% | -10.2% | 12.2% | 4.5%
30 | O=C1OC(c2cccc(C(F)(F)F)c2)c2ccc3ccccc3c21 (stereo not given) | 14.3% | -0.45% | 10.7% | 18.1% | 10.8% | 22.8%
31 | Cc1cccc(Cl)c1OCC(=O)O | -1.25% | -8.55% | -1.95% | -35.8% | -20.8% | -13.2%
32 | CC1(C)CCCc2c(-c3ccccc3)cc3c4[nH]c5ccccc5c4cc[n+]3c21 | 23.6% | -5.4% | 11.1% | 3.65% | -2.5% | 7%
33 | CCCCCCCCCCCCCCCCCC | -9.7% | -6.9% | -16.2% | 6.7% | 0.25% | -2.15%
34 | NC(=O)NC(=O)CC1NC(=O)NC1=O (stereo not given) | 9.25% | 12% | 18.1% | 12.1% | -4.1% | -16.4%
35 | CCc1cccc2[nH]c3cc([N+](=O)[O-])ccc3c12 | 12% | -13.8% | 2.5% | -22.8% | -0.4% | 15.7%
36 | CN1CCN(C(=S)N(C(=O)c2ccc(Cl)cc2)c2ccccc2)CC1 | -49.2% | -36.5% | -20.6% | -6.8% | 4.65% | -7.25%
37 | Cc1ccc([N+](=O)[O-])cc1N1CCNC1=O | 8.05% | -17.2% | -12.2% | -62.7% | 9% | -21.9%
38 | CCCCNC(=O)Nc1cc(C)ccc1C | -0.4% | 1.95% | -0.7% | -9.75% | 8.2% | 2.1%
39 | CN(/N=C/c1cccc2cccnc12)c1ccccc1 | 8.9% | 6.3% | -0.45% | 29.4% | 14.6% | 16.7%
40 | CCOC(=O)/C(C#N)=C/c1ccc(O)c(OC)c1 | 30.4% | -8.5% | 4.95% | 14.5% | 12.6% | 23.3%
